High-throughput results from PubChem BioAssay.
CYP2C9 inh: blocks human cytochrome P450 2C9; P11712; CYP2C9 Supersomes, luciferin-H conversion, luminescence; inhibition, % at 5 µM; 96,000 compounds, 20% hits; AID 777;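 active means blocking of liver enzyme CYP2C9 beyond about 50% at 5 µM, limit read from the data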
Cav3 T inh: inhibitors of human Cav3.2 T-type calcium channel; O95180; B-score at 10 µM; 100,000 compounds, 4% hits; Cav3.2-expressing cells, Fluo-4 calcium fluorescence FDSS; hits give low values;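 active means single-dose well whose peak fluorescence ratio is a statistical outlier from its plate by either plate-standardised score or position-corrected B-score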
CYP2C19 inh: blocks human cytochrome P450 2C19; AID 778; 96,000 compounds, 21% hits; CYP2C19 Supersomes, luciferin-H EGE luminescence, 30 min; inhibition, % at 5 µM;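 active means CYP2C19 inhibition above a set limit at 5 µM in the primary screen, cut at about 50% in these data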;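 further: plate controls were negative control wells for no effect and 2.5 mM tranylcypromine positive control for full effect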
Target sequence (P33261 whole entry, looked up): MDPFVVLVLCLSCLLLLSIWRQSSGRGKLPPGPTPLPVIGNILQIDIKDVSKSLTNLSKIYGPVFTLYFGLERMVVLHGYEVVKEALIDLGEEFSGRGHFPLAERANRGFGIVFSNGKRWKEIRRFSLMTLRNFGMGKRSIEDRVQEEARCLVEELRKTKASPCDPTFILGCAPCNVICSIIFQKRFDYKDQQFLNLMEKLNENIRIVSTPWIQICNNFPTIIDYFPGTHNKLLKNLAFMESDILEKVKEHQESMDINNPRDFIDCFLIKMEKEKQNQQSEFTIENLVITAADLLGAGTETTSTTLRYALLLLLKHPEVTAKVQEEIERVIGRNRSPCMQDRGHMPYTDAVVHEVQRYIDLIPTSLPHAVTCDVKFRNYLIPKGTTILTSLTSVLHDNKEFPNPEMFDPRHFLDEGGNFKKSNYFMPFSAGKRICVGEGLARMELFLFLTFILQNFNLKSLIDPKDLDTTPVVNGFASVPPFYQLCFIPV
CYP2C19 activ: activators of human cytochrome P450 2C19; P33261; recombinant CYP2C19, luciferin-H EGE luminescence; hits give high values; 0 = fully inhibited enzyme, 1 = untreated enzyme; activation factor at 5 µM; 96,000 tested, under 10 active;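 active means activation factor of at least 2 at 5 µM in the primary screen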;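 further: 0 = wells with 2.5 mM tranylcypromine and 1 = vehicle-only wells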
CYP2C9 activ: CYP2C9 (human) activation; P11712; recombinant CYP2C9, luciferin-H conversion, luminescence; hits give high values; factor 1 = untreated enzyme, 0 = blocked; activation factor at 5 µM; 96,000 compounds, 1.4% hits; AID 1024;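 active means activation factor of 2 or more for CYP2C9 at a 5 µM dose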;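 further: 0 = sulfaphenazole-blocked wells and 1 = vehicle-only wells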
Numbers without * were called inactive; · = no result given. Most compounds without a hit are left out; they make up all but 27% or so of the library.

SMILES | CYP2C9 inh | Cav3 T inh | CYP2C19 inh | CYP2C19 activ | CYP2C9 activ
C=CCn1c(CCCNC(=O)C(C)(C)C)nc2ccccc21 | 2.6 | -0.104 | 9.3 | 0.9 | 1
Cc1ccc(S(=O)(=O)C2(C(=O)Nc3cccnc3)CC2)cc1 | 32.1 | 0.119 | 56.3* | 0.4 | 0.7
O=S(=O)(c1ccc2nc(-c3ccco3)c(-c3ccco3)nc2c1)N1CCOCC1 | 90.7* | -3.23 | 2.7 | 1 | 0.1
O=C(Cn1ncn2c(cc3ccccc32)c1=O)NCc1ccco1 | 15.5 | 1.11 | 62.5* | 0.4 | 0.8
Cc1oc(C)c2c(=O)ccc3c(c12)OC(N)=C(C#N)C3c1ccc(F)cc1 (stereo not given) | 34.6 | -3.32* | 50.1* | 0.5 | 0.7
N/C(=N\OC(=O)C1CCCCC1)c1ccccn1 | 20.5 | 0.635 | 17.8 | 0.8 | 0.8
O=C(Cc1cccs1)N1CCCC(c2nc3c(nnn3Cc3ccccc3Cl)c(=O)[nH]2)C1 (stereo not given) | 91.2* | -0.473 | 66.5* | 0.3 | 0.1
CCNS(=O)(=O)c1ccc(NC(=O)Cn2nc(C(F)(F)F)cc2C)cc1 | 56.6* | -0.204 | -16.8 | 1.2 | 0.4
COc1cccc(CN2C(=O)CCC2(C)C(=O)NC2CCCC2)c1 (stereo not given) | -78.9 | -0.731 | 20.3 | 0.8 | 1.8
CCCn1c(SCC(=O)Nc2cc(Cl)ccc2OC)n[nH]c1=O | 7.9 | 0.531 | 90.5* | 0.1 | 0.9
COc1ccc(CCNC(=O)CSc2ncnc3c2oc2ccccc23)cc1OC | 82.1* | 0.112 | 51.2* | 0.5 | 0.2
CC(C)(C)N1C(=O)Cc2c1nc(N)c1c(N)nc(N3CCCCC3CO)c(C#N)c21 (stereo not given) | 75.1* | -0.024 | 27.7 | 0.7 | 0.2
CCOC(=O)c1c(NC(=O)OC)sc(C(=O)N(C)C)c1C | 53.5* | 0.408 | 24.0 | 0.8 | 0.5
O=C(NC(C(=O)c1ccccc1)n1ccc(=O)[nH]c1=O)c1ccccc1 (stereo not given) | -5.9 | 0.0248 | -7.1 | 1.1 | 1.1
Cc1ccc(C(C)C)c(OCCCN2C(=O)NC(C)(C)C2=O)c1 | 54.1* | -0.027 | 89.9* | 0.1 | 0.5
FC(F)(F)c1cccc(N2CCN(Cc3cccnc3)CC2)c1 | 80.8* | 0.326 | 96.4* | 0 | 0.2
Cn1c(CN2CCOCC2)nnc1SCC(=O)NCCc1ccccc1 | -36.4 | -0.873 | -7.7 | 1.1 | 1.4
O=C(Cn1cnc2ccccc2c1=O)OCCCCN1C(=O)c2ccccc2C1=O | 34.7 | -0.448 | 15.9 | 0.8 | 0.7
O=C(CCCc1ccccc1)NCc1cn2ccsc2n1 | 5.8 | 0.547 | 31.3 | 0.7 | 0.9
CCC/C=C(\CCC)C(NC(=O)c1ccc(C(F)(F)F)cc1)c1ccccc1 (stereo not given) | · | -1.61 | · | · | ·
Cc1ccc([N+](=O)[O-])cc1NC(=S)NC(=O)CC(C)(C)C | 85.0* | -2.49 | 26.8 | 0.7 | 0.2
Clc1ccc(OCCn2ccnc2)c(Cl)c1 | 96.3* | -0.447 | 95.1* | 0 | 0
CC(C)(C)c1ccc(COC(=O)CNC(=O)CNC(=O)Cc2ccccc2)cc1 | 8.9 | -1.15 | 18.2 | 0.8 | 0.9
CCCC(C)C(=O)Nc1ccc2c(c1)OCCO2 (stereo not given) | 32.2 | -0.0911 | 49.9 | 0.5 | 0.7
CCc1cccc(C)c1NC(=O)CSc1nnc(-c2cc3cc(Br)ccc3o2)n1CC | 56.2* | -1.16 | 11.6 | 0.9 | 0.4
SMILES | CYP2C9 inh | Cav3 T inh | CYP2C19 inh | CYP2C19 activ | CYP2C9 activ
COc1cccc(-c2nc(CS(=O)(=O)CC(=O)N3CCN(C)CC3)c(C)o2)c1 | · | -0.00875 | · | · | ·
O=C(OCCN1C(=O)c2ccccc2C1=O)c1ccc(S(=O)(=O)N2CCCCCC2)cc1 | 82.0* | 0.744 | 41.5 | 0.6 | 0.2
Cc1ccc2c(c1)sc1nc(=O)n(-c3cccc(Cl)c3)c(=O)n12 | 4.4 | -0.0338 | 25.6 | 0.7 | 1
CN(C)c1ccc(C(=O)NCC2CCCO2)cc1 (stereo not given) | · | 0.217 | · | · | ·
CSCCC(C(=O)NCc1cccs1)N1C(=O)c2ccccc2C1=O (stereo not given) | 20.9 | 0.985 | 7.6 | 0.9 | 0.8
COc1ccccc1Cn1c(CCCO)nc2ccccc21 | 65.1* | 0.0277 | 83.6* | 0.2 | 0.3
Cc1cc(C)c(NC(=O)c2ccc(CN3CCc4ccccc4C3)cc2)c(C)c1 | 27.1 | -4.34* | 18.2 | 0.8 | 0.7
N#Cc1c(N)n(CCNC(=O)c2cccs2)c2nc3ccccc3nc12 | 16.3 | 1.72 | 87.4* | 0.1 | 0.8
COc1cccc(C(=O)CSc2nnc(-c3cc(OC)cc(OC)c3)o2)c1 | -1.2 | 0.217 | 0.4 | 1 | 1
Cc1ccc(C(=O)n2c(=S)nc3ccccn32)cc1 | 7.6 | · | 35.4 | 0.6 | 0.9
O=C(Nc1ccccc1)NC1(C(=O)NCCCN2CCOCC2)CCCCC1 | 1.4 | 0.412 | 0.1 | 1 | 1
CC(=O)c1cn(CC(=O)NCC2CCCO2)c2ccccc12 (stereo not given) | -2.5 | 0.606 | 17.1 | 0.8 | 1
COc1ccccc1C(=O)Nc1c2c(nn1-c1cccc(C)c1C)CS(=O)C2 (stereo not given) | 26.4 | · | 39.5 | 0.6 | 0.7
CCOC(=O)C(Cc1ccc(NC(=O)/C(=C/c2ccccc2)NC(=O)c2ccccc2)cc1)N1C(=O)c2ccccc2C1=O (stereo not given) | 91.2* | -0.585 | 51.9* | 0.5 | 0.1
COc1ccc(NC(=O)Cn2nc(C(F)(F)F)c3c2CCCC3)c(OC)c1 | 27.0 | -1.65 | 74.6* | 0.3 | 0.7
Cc1ccc(C)c(NC(=S)NC(NC(=O)/C=C/c2ccccc2)C(Cl)(Cl)Cl)c1 (stereo not given) | 10.3 | -6.9* | -12.9 | 1.1 | 0.9
CCOC(=O)Cn1c(=O)oc2cc(S(=O)(=O)N3CCn4c3nc3ccccc34)ccc21 | -17.9 | 1.73 | 14.7 | 0.9 | 1.2
CC1(C)Cc2c(sc3nc(-c4ccccc4Cl)n(N)c(=O)c23)CO1 | -15.6 | 0.506 | -6.0 | 1.1 | 1.2
CC(=O)NC(Cc1cc(C)ccc1C)C(=O)N1CCN(C(=O)Nc2ccc(C(C)=O)cc2)CC1 (stereo not given) | -1.0 | -0.319 | 13.3 | 0.9 | 1
CN(C(=O)C1CCCO1)c1nnc(-c2ccncc2)s1 (stereo not given) | 13.8 | 1.05 | 98.3* | 0 | 0.9
Cc1cnc(NC(=O)C2COc3ccccc3O2)s1 (stereo not given) | 17.6 | -0.685 | 67.1* | 0.3 | 0.8
CN(Cc1cccc(F)c1)C(=O)c1ccc(S(=O)(=O)C(F)F)cc1 | -9.5 | 0.812 | 59.3* | 0.4 | 1.1
CCC(Sc1nc(N)cc(N)n1)C(=O)O (stereo not given) | -7.2 | 0.903 | -9.3 | 1.1 | 1.1
CCC(c1nnnn1Cc1cccs1)N1CCN(c2nc3ccccc3s2)CC1 (stereo not given) | 42.2 | -3.27 | 41.0 | 0.6 | 0.6
CC1(C)Cc2ccccc2-c2nc(NCCO)n(-c3ccccc3)c(=O)c21 | 34.6 | -1.22 | 61.4* | 0.4 | 0.7
C#CCSc1nnc(-c2cc3c(C(F)(F)F)nn(C)c3s2)n1C | -68.9 | -0.0116 | -3.1 | 1 | 1.7
COc1ccc(S(=O)(=O)NCCOc2ccccc2)cc1OC | -185.7 | 1.54 | 100.0* | 0 | 2.9*
Cc1cc(C)cc(OCC(O)CN2C(=O)NC(C)(C)C2=O)c1 (stereo not given) | 44.0 | 0.0157 | 72.2* | 0.3 | 0.6
